# Reference: PubChem BioAssay AID431 (Sanford-Burnham Center for Chemical Genomics, 2006)
# Screen size: about 63,000 compounds; about 1,100 (1.7%) were called active. Only a selection was taken, and actives are over-represented in it overall. Measured potencies and affinities stand elsewhere. A number with no mark means an inactive call.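 How the source made its calls: active means compounds whose percent cytotoxicity in the single-dose primary screen, scaled between solvent and toxic-drug controls, exceeds 50; inactive means the rest.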
# Assay: cytotoxicity in KRAS-transformed pancreatic duct cells, primary screen, cell-based, fluorescence, HTS (AID 431);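 further: 0% = DMSO solvent wells and 100% = doxorubicin-treated wells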
# Details: HPDE-C7K KRASV12 cells, Alamar Blue viability, 48 h; at 10 µM; active compounds read high
row,Structure (SMILES),cytotoxicity
1,O=c1[nH]cnc2scc(-c3ccc(F)cc3)c12,7.7%
2,O=C(Nc1ccc(N2CCOCC2)c(Cl)c1)c1cccc(F)c1,31.3%
3,O=C(O)c1ccc2c3c(ncnc13)-c1ccccc1C2=O,75.9% (active)
4,O=C1c2ccccc2-c2ncnc3cccc1c23,-4.9%
5,N#CC1=C(N)NC(SCC(=O)O)=C(C#N)C12CCCC2,-1.2%
6,CC1=Nn2c(nnc2-c2n[nH]c3c2CCC3)SC1,-0.7%
7,COc1ccc(O)c(-c2cc(-c3cccs3)[nH]n2)c1,34.1%
8,COc1ccc(C2NC(=O)NC(C)=C2C(=O)Nc2cc(C)ccc2C)cc1OC (stereo not given),1.2%
9,O=C(c1ccco1)N1CCN(c2nc(C(F)(F)F)nc3c2nnn3Cc2ccccc2)CC1,-16.9%
10,CCC(C)(C)n1nnnc1C(c1cc2ccc(OC)cc2[nH]c1=O)N1CCc2ccccc2C1 (stereo not given),35%
11,CCC(C)n1nccc1NC(=O)C(C)OC(=O)c1cc2ccccc2[nH]1 (stereo not given),7%
12,CCOC(=O)C(NC(=O)c1ccccc1)=C1C=C(C)OC(C)=C1,-13.9%
13,Cc1ccc(-n2nc(C)c3c(-c4cccs4)c(C#N)c(N)nc32)cc1,4%
14,CCOc1ccccc1NC(=O)C1CCCN(S(=O)(=O)c2cccc3cccnc23)C1 (stereo not given),26.1%
15,CCCCS(=O)(=O)/C=C\C=C/S(=O)(=O)CCCC,112% (active)
16,Cc1ccc(S(=O)(=O)Nc2ccc3c(c2)nc2n3CCN(Cc3ccccc3)C2)cc1,6.9%
17,CCCCS(=O)(=O)c1sc2nc3c(cc2c1N)CCCC3,-4.6%
18,COC(=O)c1ccccc1NS(=O)(=O)c1ccc(O)c(C(=O)O)c1,19.7%
19,O=C1CC(c2cccc(Cl)c2)Cc2nc(N3CCN(c4ccccc4)CC3)ncc21 (stereo not given),61.6% (active)
20,CCCn1c(SCC(=O)c2cc(OC)ccc2OC)nc2c1c(=O)n(C)c(=O)n2C,8.2%
21,COc1ccc(CCNC(=O)CSc2nnnn2-c2ccccc2OC)cc1OC,6.4%
22,COc1ccc(C(C(=O)OC(C)CN(C)C)c2ccccc2)cc1 (stereo not given),-8.5%
23,O=C1CC(O)(C(F)(F)F)Oc2c1ccc1ccccc21 (stereo not given),88.6% (active)
24,CCOC(=O)CNC(=O)Nc1cc(C(C)(C)C)nn1-c1ccccc1,-5.3%
25,COc1cc(NC(=O)c2ccc(COc3ccccc3Br)o2)cc(OC)c1OC,68.9% (active)
